Shown are actives, neighbours in structure and some others; about 3.5% of the full set was active somewhere.
ATG4B inhibitor: ATG4B protease inhibitors, primary screen, biochemical, fluorescence, uHTS | Cysteine protease ATG4B (Homo sapiens), Q9Y4P1 | ATG4B cleavage of LC3-PLA2, NBD-HPC fluorescence, 1 h | inhibition, % at 8.33 µM | 0.51% of 340,000 active | AID 504462, 2011; in the data active = inhibition above about 40%
Target sequence (Q9Y4P1 whole entry, looked up): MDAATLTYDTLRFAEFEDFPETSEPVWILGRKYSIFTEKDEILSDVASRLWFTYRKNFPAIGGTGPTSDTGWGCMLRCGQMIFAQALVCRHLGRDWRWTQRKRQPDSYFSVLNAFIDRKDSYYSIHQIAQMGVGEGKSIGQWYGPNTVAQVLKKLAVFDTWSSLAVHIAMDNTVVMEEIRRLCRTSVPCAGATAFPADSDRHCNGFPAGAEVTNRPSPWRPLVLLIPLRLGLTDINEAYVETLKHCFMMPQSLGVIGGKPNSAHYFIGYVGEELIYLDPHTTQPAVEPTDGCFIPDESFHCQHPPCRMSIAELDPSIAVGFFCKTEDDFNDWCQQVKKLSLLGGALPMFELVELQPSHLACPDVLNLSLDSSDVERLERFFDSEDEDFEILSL
M1 PAM: human M1 muscarinic receptor positive allosteric modulators, primary screen, CHO-K1 cells, Fluo-8 calcium fluorescence, 1536-well; Muscarinic acetylcholine receptor M1 (Homo sapiens), P11229; CHO-K1 hM1, ACh EC20; 0% = ACh EC20, 100% = maximal ACh; activation, % at 3 µM; 0.088% of 360,000 active; AID 588819, 2011; in the data active = activation above about 19%, passing the limit was not always enough
Myeloid diff MLP: induction of myeloid progenitor differentiation, primary screen, cell-based, flow cytometry, MLPCN library; ER-HoxA9 myeloid progenitors, lysozyme-GFP differentiation; calls only at 10 µM; 1% of 360,000 active; AID 624256, 2012;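 active = normalized GFP-positive differentiation at or above the plate's own cutoff, the solvent-only control mean plus 3 SD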;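 also: cells exposed to compound for four days before flow analysis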
SKN-1 block: suppressors of acrylamide-induced Pgst-4::GFP reporter in worms, primary screen, SKN-1 inhibitor project, whole organism, uHTS, GFP/RFP fluorescence ratio, strain VP596. C. elegans VP596 Pgst-4::GFP/RFP ratio, 24 h. inhibition, % at 21.8 µM. 0.49% of 360,000 active. AID 624304, 2012;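 active = interference check ratio from 0.5 to 1.5 plus GFP to RFP signal ratio inhibition reaching or exceeding a fixed threshold, cut at about 30% in these data, passing the limit was not always enough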
M1 antag: human M1 muscarinic receptor antagonists, primary screen, CHO-K1 cells, Fluo-8 calcium fluorescence, 1536-well; Muscarinic acetylcholine receptor M1 (Homo sapiens), P11229; CHO-K1 hM1, ACh EC80 antagonist; inhibition, % at 3 µM; 1.3% of 360,000 active;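 active = percent inhibition above its own plate's cutoff, namely the mean of that plate's compound wells plus 3 SD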;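 also: peak over basal fluorescence ratio during 140 s after agonist addition; 0% = ACh EC80 plus DMSO and 100% = DMSO alone without agonist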
M1 ag: human M1 muscarinic receptor agonists, primary screen, Fluo-8 calcium fluorescence, CHO-K1 cells, HTS; Muscarinic acetylcholine receptor M1 (Homo sapiens), P11229; CHO-K1 hM1, agonist mode; 0% DMSO, 100% acetylcholine EC100; activation, % at 3 µM; 0.33% of 360,000 active; AID 588814, 2011;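 active = activation above the run's mean compound activation plus 3 SD, cut at about 16% in these data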;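 also: peak over basal fluorescence ratio within a 140 s kinetic read after compound addition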
Numbers without * were called inactive; i = inactive; · = not tested or not shown; + = active, no number.

SMILES	ATG4B inhibitor	M1 PAM	Myeloid diff MLP	SKN-1 block	M1 antag	M1 ag
Cc1nn(C)c(N)c1[N+](=O)[O-]	-6	-7	i	-8	8	-2
CC(C)Nc1nc(NC(C)C)nc(NS(=O)(=O)c2ccc(N)cc2)n1	-4	-5	i	-3	1	-4
CC1=CC(C)(C)N=C(Nc2ccc(C)cc2)S1	4	-36	i	28	58*	-10
COc1ccc(S(=O)(=O)N(C)C[C@@H]2Oc3c(NS(=O)(=O)c4cn(C)cn4)cccc3C(=O)N([C@@H](C)CO)C[C@@H]2C)cc1	-2	3	i	-20	12	2
Clc1cccc(-c2nc3ccc(Br)cn3c2Cc2ccsc2)c1	·	1	i	36*	-22	-7
CCCCc1ccc(NC(=O)Nc2cnccn2)cc1	5	2	+	-5	-4	-2
CC(C)c1ccc2[nH]c3nc(SCC(=O)NC4CC4)nnc3c2c1	-10	7	+	11	-6	-3
COc1ccc([C@H]2CC(=O)C=C(c3ccc(CNC(=O)OC(C)(C)C)cc3)C2)cc1	9	-23	i	15	34*	-4
CCc1nc(NCCO)c(C#N)c2c1CSC(C)(C)C2	-14	0	i	7	-1	-3
COc1cc(/C=C2/SC(=S)N(Cc3ccccc3)C2=O)ccc1OS(C)(=O)=O	-2	9	i	2	-11	3
S=C(Nc1cccc2ccccc12)NN1CCOCC1	-8	10	i	-50	-22	-3
C[C@H](CO)N1C[C@H](C)[C@@H](CN(C)CC2CCOCC2)Oc2cc(C#Cc3ccccc3F)ccc2S1(=O)=O	·	0	i	-5	-6	-6
CCCNC(=O)c1ccc(N2CCC3(CC2)CC(c2cccc(Br)c2)=NO3)c(NC(=O)c2ccc(Br)cc2)c1	-7	8	i	-7	-6	-3
CCOc1ccc(NC(=O)CCC(=O)Nc2cc(OC)c(NC(=O)c3ccco3)cc2OC)cc1	5	6	i	-8	-13	-3
COc1ccc(CCNC(=O)c2nonc2N)cc1OC	5	4	i	31	-5	-1
COc1cccc2c(C)nc(Nc3nc(CSc4nnc(C)s4)cc(=O)[nH]3)nc12	-4	10	+	-16	-9	-2
COc1ccc(C(=O)NC(=S)NNC(=O)c2c(-c3ccccc3)noc2C)cc1OC	-13	0	i	12	-1	16
CC1(NC(=S)Nc2ccccc2)CCS(=O)(=O)C1 (stereo not given)	-10	14	i	-5	-9	0
CCN(CC)C(=O)C1c2ccccc2Oc2ccccc21	-2	-1	+	13	5	18*
O=C(COC(=O)CCc1ccccc1)Nc1ccc(F)cc1Cl	-17	10	i	0	-6	-1
COc1ccccc1COC(=O)c1ccc(S(=O)(=O)N2CCOCC2)cc1	-16	2	i	-8	3	-4
O=C(Nc1nc(-c2cc(F)ccc2F)cs1)C1=COCCO1	-5	-2	i	22	10	-6
CCOc1ccc2nc(N=NC3=C(O)CC(C)(C)CC3=O)sc2c1	-8	9	i	35*	-6	-2
CCOc1ccc(-n2c(-c3ccc(Br)cc3)c[n+]3c2CCCCC3)cc1	1	-27	i	-13	30*	-12
Cc1cc2cc(CNC(=S)NCc3ccccc3)ccc2n1C	36	-16	i	36*	15	-8
COc1ccc(OC)c(NC(=O)C2CC2c2ccccc2)c1 (stereo not given)	-1	8	i	-23	-15	-3
